The panel holds about 79,000 compounds, 15% with a hit somewhere; the sample as a whole holds those more often. A number with no mark means an inactive call. Active and inactive are the calls of the source. No stated cut-off is given here; in the data, active means growth inhibition above about 70%; inactive means the rest.
What was measured:
[1] = NCI Yeast Anticancer Drug Screen. Data for the rad50 strain (AID 155);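 further: 0% = growth of vehicle-only cultures of the same strain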; conditions: S. cerevisiae rad50 strain growth inhibition, active compounds read high
Summary of the method: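 Inhibition values express reduced yeast growth in compound-treated cultures relative to vehicle-treated controls.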

[2] = NCI Yeast Anticancer Drug Screen. Data for the mec2-1 strain (AID 157); conditions: S. cerevisiae mec2-1 strain, active compounds read high
Summary of the method: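 Yeast mec2-1 mutant treated with compound. Readout: growth inhibition vs vehicle controls.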

[3] = NCI Yeast Anticancer Drug Screen. Data for the sgs1 mgt1 strain (AID 161);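 further: 0% = growth of cultures given vehicle only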; conditions: S. cerevisiae sgs1 mgt1 strain, active compounds read high
Summary of the method: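 Read-out: growth inhibition vs vehicle controls. Cells: mutant yeast strain deficient in DNA damage repair.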

[4] = NCI Yeast Anticancer Drug Screen. Data for the cln2 rad14 strain (AID 165);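 further: 0% = growth equal to vehicle treated cultures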; conditions: S. cerevisiae cln2 rad14 strain, active compounds read high
Summary of the method: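 cln2 rad14 yeast strain; compound exposure; growth inhibition read vs vehicle controls.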

[5] = NCI Yeast Anticancer Drug Screen. Data for the bub3 strain (AID 167); conditions: S. cerevisiae bub3 mutant strain, active compounds read high
Summary of the method: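 Steps: expose the mutant yeast strain to compound; grow alongside vehicle-treated cultures; measure growth; express inhibition against the vehicle cultures.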

[6] = NCI Yeast Anticancer Drug Screen. Data for the mlh1 rad18 strain (AID 175); conditions: S. cerevisiae mlh1 rad18 strain growth inhibition, active compounds read high
Summary of the method: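 Yeast w/ defined DNA-repair lesions; compound exposure; growth vs vehicle controls → % inhibition.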

[7] = at 5.0 µM (retest, dose inferred, filed as 0.5)
[8] = at 50.0 µM (retest, dose inferred, filed as 5.0)

For `Cc1c(N=Nc2c(S(=O)(=O)O)cc3cc(S(=O)(=O)O)c(N=Nc4c(C)n(C)n(-c5ccccc5)c4=O)c(O)c3c2O)c(=O)n(-c2ccccc2)n1C`, the growth inhibition [1, 7] was -20%, the growth inhibition [1, 8] was -13% and the growth inhibition ([1]; at 50.0 µM) was 3.25%. For the same molecule, the growth inhibition [2, 7] was -18%, the growth inhibition [2, 8] was -31% and the growth inhibition ([2]; at 50.0 µM) was 32.8%. It also gave a growth inhibition [3, 7] of -7%, a growth inhibition [3, 8] of 26% and a growth inhibition ([3]; at 50.0 µM) of 4.15%. The growth inhibition [4, 7] was 7%, the growth inhibition [4, 8] was 8% and the growth inhibition ([4]; at 50.0 µM) was 36.4%. For the same molecule, the growth inhibition [5, 7] was -19%, the growth inhibition [5, 8] was -11% and the growth inhibition ([5]; at 50.0 µM) was -29.4%. For the same molecule, the growth inhibition [6, 7] was 5%, the growth inhibition [6, 8] was -7% and the growth inhibition ([6]; at 50.0 µM) was -6.6%.

With `CCOC(=O)c1sc(N/N=C2\NC(=O)/C(=C/c3ccc([N+](=O)[O-])cc3)S2)nc1C` the growth inhibition [1, 7] was 13%, the growth inhibition [1, 8] was 74% (active) and the growth inhibition ([1]; at 50.0 µM) was 92.8% (active). The growth inhibition [2, 7] was 10%, the growth inhibition [2, 8] was 90% (active) and the growth inhibition ([2]; at 50.0 µM) was 73.9% (active). The growth inhibition [3, 7] was 12%, the growth inhibition [3, 8] was 92% (active) and the growth inhibition ([3]; at 50.0 µM) was 97.7% (active). The growth inhibition [4, 7] was -4%, the growth inhibition [4, 8] was 87% (active) and the growth inhibition ([4]; at 50.0 µM) was 87.1% (active). The growth inhibition [5, 7] was -26%, the growth inhibition [5, 8] was 92% (active) and the growth inhibition ([5]; at 50.0 µM) was 95.3% (active). The growth inhibition [6, 7] was 22%, the growth inhibition [6, 8] was 92% (active) and the growth inhibition ([6]; at 50.0 µM) was 96.2% (active).

In the case of `Clc1ccnc2c1ccc1c(Cl)ccnc12`, the growth inhibition [1, 7] is reported as 8%, the growth inhibition [1, 8] is reported as 53% and the growth inhibition ([1]; at 50.0 µM) is reported as 43.6%. For the same molecule, the growth inhibition [2, 7] was -17%, the growth inhibition [2, 8] was 2% and the growth inhibition ([2]; at 50.0 µM) was 26.4%. It also gave a growth inhibition [3, 7] of 1%, a growth inhibition [3, 8] of 12% and a growth inhibition ([3]; at 50.0 µM) of 20.7%. The growth inhibition [4, 7] was 5%, the growth inhibition [4, 8] was -10% and the growth inhibition ([4]; at 50.0 µM) was 13.9%. The growth inhibition [5, 7] was -74%, the growth inhibition [5, 8] was 10% and the growth inhibition ([5]; at 50.0 µM) was 40.6%. For the same molecule, the growth inhibition [6, 7] was 3%, the growth inhibition [6, 8] was 15% and the growth inhibition ([6]; at 50.0 µM) was 45.9%.

In the case of `CO/C(=N\N=C(/c1ccccc1)C(F)(F)F)c1ccncc1`, the growth inhibition [1, 7] is reported as 44%, the growth inhibition [1, 8] is reported as 75% (active) and the growth inhibition ([1]; at 50.0 µM) is reported as 45%. It also gave a growth inhibition [2, 7] of 0%, a growth inhibition [2, 8] of 58% and a growth inhibition ([2]; at 50.0 µM) of 62.6%. For the same molecule, the growth inhibition [3, 7] was 15%, the growth inhibition [3, 8] was 76% (active) and the growth inhibition ([3]; at 50.0 µM) was 71.8% (active). For the same molecule, the growth inhibition [4, 7] was 25%, the growth inhibition [4, 8] was 52% and the growth inhibition ([4]; at 50.0 µM) was 44.5%. For the same molecule, the growth inhibition [5, 7] was 2%, the growth inhibition [5, 8] was 79% (active) and the growth inhibition ([5]; at 50.0 µM) was 75.2% (active). For the same molecule, the growth inhibition [6, 7] was 0%, the growth inhibition [6, 8] was 66% and the growth inhibition ([6]; at 50.0 µM) was 65%.

For `O=c1oc(-c2cc([N+](=O)[O-])cc([N+](=O)[O-])c2Cl)nc2ccccc12`, the growth inhibition [1, 7] was 29%, the growth inhibition [1, 8] was 50% and the growth inhibition ([1]; at 50.0 µM) was 75.3% (active). It also gave a growth inhibition [2, 7] of 8%, a growth inhibition [2, 8] of 22% and a growth inhibition ([2]; at 50.0 µM) of 63.5%. For the same molecule, the growth inhibition [3, 7] was 13%, the growth inhibition [3, 8] was 47% and the growth inhibition ([3]; at 50.0 µM) was 83.7% (active). It also gave a growth inhibition [4, 7] of 15%, a growth inhibition [4, 8] of 44% and a growth inhibition ([4]; at 50.0 µM) of 61.5%. The growth inhibition [5, 7] was 15%, the growth inhibition [5, 8] was 58% and the growth inhibition ([5]; at 50.0 µM) was 82.5% (active). The growth inhibition [6, 7] was 1%, the growth inhibition [6, 8] was 57% and the growth inhibition ([6]; at 50.0 µM) was 86.8% (active).

For `Cc1ccc(/C=C2\CCCC(CN(C)C)C2=O)cc1` (stereo not given), the growth inhibition [1, 7] was -12%, the growth inhibition [1, 8] was 95% (active) and the growth inhibition ([1]; at 50.0 µM) was 61.5%. The growth inhibition [2, 7] was -4%, the growth inhibition [2, 8] was 99% (active) and the growth inhibition ([2]; at 50.0 µM) was 62.5%. For the same molecule, the growth inhibition [3, 7] was -16%, the growth inhibition [3, 8] was 96% (active) and the growth inhibition ([3]; at 50.0 µM) was 78.5% (active). The growth inhibition [4, 7] was 6%, the growth inhibition [4, 8] was 97% (active) and the growth inhibition ([4]; at 50.0 µM) was 41.4%. The growth inhibition [5, 7] was -31%, the growth inhibition [5, 8] was 99% (active) and the growth inhibition ([5]; at 50.0 µM) was 49.3%. The growth inhibition [6, 7] was -13%, the growth inhibition [6, 8] was 96% (active) and the growth inhibition ([6]; at 50.0 µM) was 52.4%.

Molecule `COc1ccc(-c2cn(-c3ccccc3)c3ncnc(N)c23)cc1` has a growth inhibition [1, 7] of 5%, a growth inhibition [1, 8] of 18% and a growth inhibition ([1]; at 50.0 µM) of 24.1%. It also gave a growth inhibition [2, 7] of 5%, a growth inhibition [2, 8] of 23% and a growth inhibition ([2]; at 50.0 µM) of 11.8%. For the same molecule, the growth inhibition [3, 7] was 10%, the growth inhibition [3, 8] was 52% and the growth inhibition ([3]; at 50.0 µM) was 79.5% (active). For the same molecule, the growth inhibition [4, 7] was 1%, the growth inhibition [4, 8] was 0% and the growth inhibition ([4]; at 50.0 µM) was 33.8%. For the same molecule, the growth inhibition [5, 7] was 2%, the growth inhibition [5, 8] was 9% and the growth inhibition ([5]; at 50.0 µM) was -15.4%. It also gave a growth inhibition [6, 7] of -2%, a growth inhibition [6, 8] of 14% and a growth inhibition ([6]; at 50.0 µM) of 17.6%.

With `COc1cc(/C=C2\CC(C)C/C(=C\c3ccc(O)c(OC)c3)C2=O)ccc1O` (stereo not given) the growth inhibition [1, 7] was 84% (active), the growth inhibition [1, 8] was 83% (active) and the growth inhibition ([1]; at 50.0 µM) was 74.5% (active). For the same molecule, the growth inhibition [2, 7] was 91% (active), the growth inhibition [2, 8] was 89% (active) and the growth inhibition ([2]; at 50.0 µM) was 83.6% (active). The growth inhibition [3, 7] was 92% (active), the growth inhibition [3, 8] was 90% (active) and the growth inhibition ([3]; at 50.0 µM) was 77.7% (active). For the same molecule, the growth inhibition [4, 7] was 70% (active), the growth inhibition [4, 8] was 89% (active) and the growth inhibition ([4]; at 50.0 µM) was 81.6% (active). The growth inhibition [5, 7] was 91% (active), the growth inhibition [5, 8] was 89% (active) and the growth inhibition ([5]; at 50.0 µM) was 80.8% (active). For the same molecule, the growth inhibition [6, 7] was 84% (active), the growth inhibition [6, 8] was 90% (active) and the growth inhibition ([6]; at 50.0 µM) was 66.5%.

With `CC1=C(C)C1[N+](=O)[O-]` the growth inhibition [1, 7] was 45%, the growth inhibition [1, 8] was 94% (active) and the growth inhibition ([1]; at 50.0 µM) was 78% (active). The growth inhibition [2, 7] was 35%, the growth inhibition [2, 8] was 97% (active) and the growth inhibition ([2]; at 50.0 µM) was 79.8% (active). For the same molecule, the growth inhibition [3, 7] was 44%, the growth inhibition [3, 8] was 98% (active) and the growth inhibition ([3]; at 50.0 µM) was 69%. For the same molecule, the growth inhibition [4, 7] was 25%, the growth inhibition [4, 8] was 68% and the growth inhibition ([4]; at 50.0 µM) was 24.4%. For the same molecule, the growth inhibition [5, 7] was 49%, the growth inhibition [5, 8] was 97% (active) and the growth inhibition ([5]; at 50.0 µM) was 65.7%. For the same molecule, the growth inhibition [6, 7] was 64%, the growth inhibition [6, 8] was 95% (active) and the growth inhibition ([6]; at 50.0 µM) was 62.9%.

In the case of `CCC1(CC(=O)O)OCCc2c1[nH]c1c(C)c(Cl)ccc21` (stereo not given), the growth inhibition [1, 7] is reported as 10%, the growth inhibition [1, 8] is reported as 99% (active) and the growth inhibition ([1]; at 50.0 µM) is reported as 95.7% (active). For the same molecule, the growth inhibition [2, 7] was 1%, the growth inhibition [2, 8] was 99% (active) and the growth inhibition ([2]; at 50.0 µM) was 98.1% (active). For the same molecule, the growth inhibition [3, 7] was 2%, the growth inhibition [3, 8] was 97% (active) and the growth inhibition ([3]; at 50.0 µM) was 97.8% (active). The growth inhibition [4, 7] was -2%, the growth inhibition [4, 8] was 96% (active) and the growth inhibition ([4]; at 50.0 µM) was 97.2% (active). For the same molecule, the growth inhibition [5, 7] was -4%, the growth inhibition [5, 8] was 96% (active) and the growth inhibition ([5]; at 50.0 µM) was 95.8% (active). The growth inhibition [6, 7] was -1%, the growth inhibition [6, 8] was 97% (active) and the growth inhibition ([6]; at 50.0 µM) was 97.5% (active).
